# From PubChem BioAssay
# Compounds with a hit are over-represented: about 18% of the library has one in this group of screens.
# TDP1 cell noCPT: qHTS for Inhibitors of human tyrosyl-DNA phosphodiesterase 1 (TDP1): qHTS in cells in absence of CPT | DT40 Tdp1-/- hTDP1 cells, no CPT, ATP luminescence, 48 h | Potency, µM (highest dose often 46.2 µM), without a hit: at the highest dose activity change, negative = growth inhibition, actives largely listed as inhibitors | 420,000 tested, 15% active | AID 686978, 2013; note: potency is the fitted concentration of half-maximal effect; nearly all actives have a fitted effect of over 55% in size
#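 Luminescent ATP content (CellTiter-Glo) served as the growth readout. Knockout chicken DT40 cells expressing human TDP1 were exposed to compounds without camptothecin for a minimum 48 hr at 37 °C.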
# TDP1 inh: qHTS Assay for Inhibitors of Tyrosyl-DNA Phosphodiesterase (TDP1) | 350,000 tested, 0.28% active | recombinant TDP1, AlphaScreen DNA substrate cleavage | AID 485290, 2010 | Potency, µM (series often up to 130 µM), for the others: top-dose activity change, negative = inhibition, usual class: inhibitors; note: potency is the fitted concentration of half-maximal effect; nearly all actives have a fitted effect of over 40% in size
#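 Enzyme-compound mixtures sat 15 min at room temperature, followed by a 5 min reaction with 15 nM final substrate and 10 min with AlphaScreen beads. Recombinant human Tdp1 was used at 1 nM final.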
# TDP1 cell CPT: qHTS for Inhibitors of human tyrosyl-DNA phosphodiesterase 1 (TDP1): qHTS in cells in presence of CPT; chicken DT40 Tdp1-/-;hTDP1 cells + 20 nM CPT, ATP luminescence, 48 h; Potency, µM (titrated, usually from 46.2 µM), inactives show top-dose activity change, negative = growth inhibition, hits mostly inhibitors; 420,000 tested, 12% active; note: potency is the fitted concentration of half-maximal effect; nearly all actives have a fitted effect of over 55% in size
#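 Chicken DT40 Tdp1-/- cells complemented with human TDP1, 400 cells/well, exposed to compounds plus 20 nM camptothecin for at least 48 h at 37 C; viability read as ATP content by CellTiter-Glo luminescence.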
# IL-1B inflam inh: qHTS for Inhibitors of Inflammasome Signaling: IL-1-beta AlphaLISA Primary Screen. 360,000 tested, 4.7% active. THP-1 LPS/ATP IL-1B secretion, AlphaLISA, 16 h; stronger effect = lower value. activity change, % at 57.5 µM. AID 743279, 2014; in the data active = activity change below about -50%; inconclusive = mostly about -30% to -49%
#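 Secreted IL-1B measured by AlphaLISA bead assay after 16 h compound exposure of THP-1 cells; compounds (final up to 57.5 uM) added 1 h before LPS (250 ng/mL) and ATP (1.25 mM) stimulation; lower signal means less secretion.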
# Six1-Eya2 inh: qHTS Assay for Inhibitors of the Six1/Eya2 Interaction. Homeobox protein SIX1 (Homo sapiens) + Protein phosphatase EYA2 (Homo sapiens), …. AlphaScreen GST-Six1/His-Eya2 binding, biochemical; stronger effect = lower value. activity change, % (no concentration beside the values). 360,000 tested, 0.56% active. AID 651725, 2012; in the data active = activity change below about -65%; inconclusive = mostly about -30% to -63%
# Target sequence (O00167 whole entry, looked up): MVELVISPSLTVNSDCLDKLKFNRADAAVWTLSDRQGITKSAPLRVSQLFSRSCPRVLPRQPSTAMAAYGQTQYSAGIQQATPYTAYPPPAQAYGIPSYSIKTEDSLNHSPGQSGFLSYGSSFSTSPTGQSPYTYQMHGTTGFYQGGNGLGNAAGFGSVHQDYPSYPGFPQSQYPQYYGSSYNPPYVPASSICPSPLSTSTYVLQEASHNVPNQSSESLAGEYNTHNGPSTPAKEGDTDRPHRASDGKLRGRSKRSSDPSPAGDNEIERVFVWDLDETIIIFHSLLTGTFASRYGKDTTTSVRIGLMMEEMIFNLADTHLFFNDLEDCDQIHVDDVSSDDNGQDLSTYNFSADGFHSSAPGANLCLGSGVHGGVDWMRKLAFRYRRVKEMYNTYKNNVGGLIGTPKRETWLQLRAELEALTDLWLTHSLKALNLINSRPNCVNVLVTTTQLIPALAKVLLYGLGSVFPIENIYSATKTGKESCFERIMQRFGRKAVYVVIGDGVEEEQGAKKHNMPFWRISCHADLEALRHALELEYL
# Target sequence (Q15475 whole entry, looked up): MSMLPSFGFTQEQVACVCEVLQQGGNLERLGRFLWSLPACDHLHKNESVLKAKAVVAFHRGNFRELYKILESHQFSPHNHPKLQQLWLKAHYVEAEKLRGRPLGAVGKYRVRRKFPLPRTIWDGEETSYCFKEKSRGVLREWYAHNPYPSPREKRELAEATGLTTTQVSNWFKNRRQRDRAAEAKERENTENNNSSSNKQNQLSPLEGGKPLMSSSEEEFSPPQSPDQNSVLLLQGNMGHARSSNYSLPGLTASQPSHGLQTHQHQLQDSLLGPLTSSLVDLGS
#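 Six1/Eya2 binding was read as AlphaScreen signal after compounds were pinned into GST-Six1 plus His-tagged Eya2 (5X stock 250/500 nM) in pH 8.0 Tris/NaCl/TCEP buffer, beads added, then incubated 1 h, 37 C, dark.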
# CtBP-E1A inh: qHTS Assay for Inhibitors of the CtBP/E1A Interaction; AlphaScreen GST-E1A/His-CtBP binding, 1536-well; stronger effect = lower value; 340,000 tested, 0.49% active; activity change, % (no concentration beside the values); in the data active = activity change below about -65%; inconclusive = mostly about -30% to -63%
#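 AlphaScreen with 125 nM GST-E1A and 125 nM His-CtBP (5X stocks) in Tris pH 8.0, 300 mM NaCl, BSA, Tween 20, TCEP. Compounds preincubated 2 h at 37 deg C, then glutathione donor/nickel acceptor beads added for 1 h at 37 deg C in dark.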
# Numbers without * were called inactive; ? = inconclusive; / = no result shown; [ ] = remark or other dose. Unless noted, calls come from the whole dose curve; as a rule, active = well fitted curve in the direction sought with a large enough effect; inconclusive = small, poorly fitted or top-dose-only effect, or another doubt; inactive = no such curve, though single readings can be large; an effect the other way counts as inactive or inconclusive. % is set by controls: 0 for no effect and ±100 for the full control effect.
SMILES,TDP1 cell noCPT,TDP1 inh,TDP1 cell CPT,IL-1B inflam inh,Six1-Eya2 inh,CtBP-E1A inh
COc1ccc(CCc2cc(OC)c(OC)c(OC)c2)cc1,0.581µM*,/,0.82µM*,36.2,19.8,-2.9
COc1ccc(C2Nc3ccccc3C(=O)N2Cc2ccccc2)cc1COc1ccccc1OC (stereo not drawn),/,2.9%,/,/,/,/
CC(O)CNc1nc2sc3c(c2c(=O)n1CCc1ccccc1)CCCCC3 (stereo not drawn),16.4µM*,8.0%,23.1µM*,-81.9*,-13.8,-12.2
CC(C)(C)n1nnnc1C(c1ccc2ncccc2c1)N1CCC(O)CC1 (stereo not drawn),3.2%,-2.6%,-8.3%,5.6,7.4,3.7
CCCc1cc(=O)[nH]c(SCc2nc(-c3ccccc3)no2)n1,-27.6%,0.0%,-14.9%,/,/,/
O=C(NCc1ccc(F)cc1)C1CCCN1S(=O)(=O)c1ccccc1C(F)(F)F (stereo not drawn),?,0.0%,13µM*,2.3,1.8,3.2
CCOC(=O)CN(c1cc([N+](=O)[O-])ccc1OC)S(C)(=O)=O,-2.1%,7.4%,1.2%,-60.4*,5.4,/
c1ccc(Sc2cccc3ccccc23)c(CNC2=NCCN2)c1,11.6µM*,5.9%,13µM*,?,6.8,-14.7
CCCC(=O)Oc1ccc(N(C(=O)CCC)S(=O)(=O)c2cccc([N+](=O)[O-])c2)cc1,-23.7%,5.5%,?,34.0,-23.6,-10.6
O=c1oc2ccccc2cc1-c1cn2cc(Cc3ccc(Cl)cc3)sc2n1,2.59µM*,-1.1%,3.26µM*,/,/,/
O=C(CN1C(=O)NC2(CCCCCCC2)C1=O)NCc1ccc(Cl)cc1,-22.8%,0.7%,-9.9%,?,3.9,3.0
O=C(O)C1=C[C@H](c2ccc3c(c2)OCO3)C[C@H](OCc2ccc(CO)cc2)O1,-64.1%,/,-7.0%,-12.8,-14.5,-3.2
Cc1ccc(Nc2nnc(-c3ccc(C)c(S(=O)(=O)N4CCOCC4)c3)c3ccccc23)cc1,10.3µM*,0.4%[12.3 µM],16.4µM*,/,/,/
COc1cccc2[nH]c(C(=O)NCC3CCCO3)cc12 (stereo not drawn),30.5%,/,-4.1%,36.5,18.7,3.0
O=C(COc1ccccc1)Nc1ccc2nc(SCC(=O)N3CCOCC3)sc2c1,14.6µM*,1.6%,18.4µM*,/,/,/
O=C(NNC(=O)c1ccc(Cl)c(Cl)c1)c1ccncc1,-8.3%,/,7.0%,-0.2,0.0,11.6
CCOc1ccc(NC(=O)C(=O)c2cc(C)n(-c3cc(C)cc(C)c3)c2C)cc1,20.6µM*,5.7%,?,/,/,/
CCOc1ccc(S(=O)(=O)/N=C(/Nc2ccc(C(C)=O)cc2)c2ccccc2)cc1,13µM*,0.7%,23.1µM*,-11.6,?,?
CCOC1=C2[C@@H](CN(S(=O)(=O)c3ccc(C)cc3)[C@H]2c2ccccc2F)[C@H]2C(=O)N(CC)C(=O)[C@H]2C1,?,/,?,35.7,0.7,-6.8
CCCCOc1ccc(C(=O)NCC(=O)N2CCN(Cc3ccc4c(c3)OCO4)CC2)cc1,13µM*,-17.6%,?,-6.1,10.9,-0.8
CSc1ccc(S(=O)(=O)NCC(=O)OCC(=O)NCCc2ccccc2)cc1[N+](=O)[O-],6.0%,/,2.8%,13.7,-9.3,-12.1
CC(C)Oc1ccc(C(=O)NCC(c2ccc(N(C)C)cc2)N2CCc3ccccc32)cc1 (stereo not drawn),20.6µM*,11.2%,9.2µM*,/,/,/
CCC(=O)c1ccc(OCC(O)CN2CCN(c3ccc(F)cc3)CC2)cc1 (stereo not drawn),-12.8%,-1.1%,-2.2%,13.4,0.9,2.4
Cc1noc(C)c1COc1cccc(C(=O)N(C)Cc2cccs2)c1,-13.5%,0.7%,-29.7%,-4.1,2.7,-4.2
Cc1c(/C=C/C(=O)c2ccc(O)cc2)cnn1C,?,3.2%,-16.4%,8.8,0.9,-16.0
SMILES,TDP1 cell noCPT,TDP1 inh,TDP1 cell CPT,IL-1B inflam inh,Six1-Eya2 inh,CtBP-E1A inh
COc1cccc(C(=O)Nc2ccc3c(c2)CCCN3C(=O)c2cccs2)c1OC,13µM*,6.4%,16.4µM*,?,-7.7,-10.3
Cn1c(-c2ccccc2F)cc2onc(-c3ccccc3)c2c1=O,?,/,?,?,17.5,3.0
CCC(=O)N1c2ccccc2CC1C(=O)NCCN1CCN(c2cccc(C(F)(F)F)c2)CC1 (stereo not drawn),29.1µM*,1.2%,16.4µM*,/,/,/
Brc1cccc(C2Nc3cccc4cccc(c34)N2)c1,-18.5%,7.0%,?,2.0,3.8,-10.1
CSCC(C)N1CCC(Oc2cccc(C(=O)NCc3ccccn3)c2)CC1 (stereo not drawn),1.3%,2.6%[56.1 µM],-8.3%,22.8,3.2,-2.7
CN(Cc1ccccc1)c1nc(N)nc(Cl)c1C=O,?,8.8%,-26.2%,-106.1*,13.2,-17.4
CC(/C=N/NC(=O)c1nn(C)c(C)c1Br)=C\c1ccccc1,-18.2%,-2.6%,-6.2%,0.0,0.1,-0.7
C/C(=C\C(=O)c1ccc(Br)cc1)NNC(=O)c1ccc(O)cc1,?,7.6%,13µM*,69.5,-2.7,-13.0
Cc1ccc2[nH]c3c(=O)n(CC(=O)N4CCCC(C)C4)ncc3c2c1 (stereo not drawn),18.4µM*,2.1%,?,/,/,/
CCN(CCCNc1ncnc2nc[nH]c12)c1cccc(C)c1,?,7.6%,18.4µM*,40.1,-16.3,-1.5
CN(CC(=O)Nc1ccccc1Br)C(=O)c1sccc1-c1ccccc1,13µM*,1.3%,?,2.7,7.8,/
CCCCOc1ccc(C(CC(=O)NC)C(=O)O)cc1 (stereo not drawn),20.7%,1.8%,5.4%,14.4,5.1,8.6
COc1cc(NCc2ccccc2)c2ncn(C(C)C)c2c1,-27.9%,7.0%,?,-29.2,-24.7,-13.5
CCOC(=O)C1CCC(CN(Cc2ccccc2)S(=O)(=O)c2ccc(Cl)cc2)CC1 (stereo not drawn),?,-13.0%,?,/,/,/
Cc1cccc(N/N=C/c2ccc(C)s2)c1,?,/,29.1µM*,5.7,-15.1,-23.3
COc1cccc(-c2ncn(CCc3ccccc3OC)c2C(C)C)c1,5.8µM*,/,7.31µM*,-10.3,-29.1,-3.9
O=C(COC(=O)c1cn(-c2ccccc2)nc1-c1ccccc1)c1cccc([N+](=O)[O-])c1,-10.4%,9.8%,0.3%,23.1,-9.7,0.4
